For 40 compounds, growth results are on record in PubChem BioAssay (NCI).

About 83,000 compounds went through this panel and 20% of them were active in at least one assay; those are over-represented in the sample as a whole.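 Growth was measured after 48 h exposure to one concentration of compound in 96-well plates. Values under 10 count as active.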 The source made the active and inactive calls.

The test system of this assay is HT29 colon. Briefly: NCI-60 one-dose screen, 48 h (100 = growth as untreated, 0 = no growth, -100 = all killed). To be noted: 10 µM unless noted. The procedure: Growth inhibition of the HT29 human tumor cell line is measured as a screen for anti-cancer activity. Cells are grown in 96 well plates and exposed to the test compound for 48 hours. Compounds are tested at a single concentration, which is 10^-5 M for most compounds. The reported endpoint is percent growth (GI% or GIPRCNT), where numbers from 0 - 100% represent growth inhibition, and numbers from -100% - 0 represent cell death. For example, a value of 40 represents 60% growth inhibition. A value of 0 means no net growth occurred over the course of the experiment. A value of -40 indicates 40% of cells at the beginning of the experiment died by the end of the experiment. A value of -100 means all cells are dead at the end of the experiment.
NCI-60 Human Tumor Cell Lines Screen was performed using the standard one-dose NCI protocol, which is described in more detail at https://dtp.cancer.gov/discovery_development/nci-60/default.htm.
Compounds with GIPRCNT values below 10 were considered active. Activity score was based on GIPRCNT using the following formula: […]
Score is 0 for GIPRCNT values of 100 or above, 50 for GIPRCNT values of 0, and 100 for GIPRCNT values of -100.
Take `C(=C\c1nc2ccccc2[nH]1)/c1nc2ccccc2[nH]1`: the growth is 103% (inactive).

Regarding `O=C1Nc2ccccc2/C1=N/N=C/c1ccsc1`, the growth was 112% (inactive).

Turning to `Cc1cc(Cl)nc(N(CCCNc2ccnc3cc(Cl)ccc23)Cc2ccccn2)n1`, the growth was 10.2% (inactive).

`Nc1ccc(S(=O)(=O)Nc2ccsc2-c2nc(-c3ccccc3)no2)cc1`: the growth is 11.8% (inactive).

On to `CC1=NN(c2cccc(Cl)c2)C(=O)/C1=C\c1cn(CC(O)CN2CCCCC2)c2ccccc12` (stereo not given), for which the growth is -57.3% (active).

As to `CC(C)(C)N1CC(OC(N)=O)C1`, the growth is 101% (inactive).

Consider `O=C(/C=C/C12c3ccccc3C(c3ccccc31)C1C(=O)N(c3ccccc3)C(=O)C12)c1ccccc1` (stereo not given), for which the growth is 15.1% (inactive).

As to `COc1cccc(-c2nc3sccn3c2-c2ccnc(NCCNS(=O)(=O)c3c(Cl)cccc3Cl)c2)c1`, the growth was 47.3% (inactive).

Take `CCCCCOC(=O)c1ccc(NC(=O)CNCC(C)C)cc1`: the growth is 80.6% (inactive).

Consider `CCCCCCN(CCCCCC)CC(O)c1cccc2ccc(Cl)cc12` (stereo not given), for which the growth was 15.9% (inactive).

Take `CCCCCCNC(=O)c1cc(NCc2cc(O)ccc2O)ccc1O`: the growth is 91% (inactive).

Regarding `CCN(CCO)CC(=O)c1cc(Cl)cc(Cl)c1Cl`, the growth is 81.8% (inactive).

Regarding `O=C(NCc1cn(Cc2cccc(Oc3ccccc3)c2)nn1)c1cccnc1NCc1ccc(Cl)cc1`, the growth was 9.24% (active).

`CCOC(=O)c1c2c(c(C)n1C)-c1nn(Cc3ccc(OC)cc3)cc1CC2`: the growth was 79.1% (inactive).

Consider `Cc1c(C(=O)O[C@H]2[C@@H]3[C@H](C)CC[C@H]3[C@]3(C)O[C@@]2(C2CCCCC2)C[C@H]3OC(=O)CO)ccc2ccccc12`, for which the growth is -4.24% (active).

On to `CNCCNc1nc2ccccc2c2c(=O)c3cc(F)ccc3oc12`, for which the growth was 24.5% (inactive).

As for `C=C(C)[C@@H]1CC[C@]2(CO)CC[C@]3(C)[C@H](CC[C@@H]4[C@@]5(C)C=C(C#N)C(=O)C(C)(C)[C@@H]5CC[C@]43C)[C@@H]12`, the growth is 8.33% (active).

Consider `Cc1c2c(cn1Cc1ccccc1)CCc1cn[nH]c1-2`, for which the growth is 94.5% (inactive).

Turning to `O=C(CC12CC3CC(CC(C3)C1)C2)NCCOCCOCCOCCNC(=O)c1cc2c(o1)C(=O)c1ccccc1C2=O`, the growth is 1.17% (active).

Consider `C=C1C(=O)O[C@H]2[C@H]1CC/C(Cn1cc(CNCCc3c[nH]c4ccc(Cl)cc34)nn1)=C\CC[C@@]1(C)O[C@@H]21`, for which the growth was 21.2% (inactive).

Regarding `Cc1ccccc1NC(=O)CN(C)C`, the growth is 90.9% (inactive).

With `O=C1NCC(=O)N(Cc2ccco2)[C@H]1Cc1ccccc1`, the growth is 103% (inactive).

Take `c1ccc(-c2oc3ccccc3c2-c2ccccc2)cc1`: the growth was 99% (inactive).

Take `COc1ccc(C2CC(c3ccccc3)=NN2c2nc(C)c(C(C)=O)s2)cc1` (stereo not given): the growth was 102% (inactive).

Take `CCCc1cc(=O)oc2c3c(c4c(c12)OC(C)(C)C=C4)O[C@@H](C)[C@H](C)C3=O`: the growth is 41% (inactive).

Regarding `CN1C[C@@H](c2ccc(Cl)cc2)[C@]2(NC(=S)N(c3ccc(F)c(Cl)c3)C2=O)[C@@]12C(=O)NC1C=CC(Cl)=C[C@H]12` (stereo not given in full), the growth was 33.4% (inactive).

Take `Cc1nc2ccccc2c(/C=C/c2ccc(Cl)cc2)c1C(=O)/C=C/c1ccc(Cl)cc1`: the growth is 3.75% (active).

As for `N#Cc1c(Oc2ccc([N+](=O)[O-])cc2)nc2sc3cc(Cl)ccc3n2c1=N`, the growth is 33.4% (inactive).

`COc1ccc(/C=N/NC(=O)Cn2c(-c3ccc(S(C)(=O)=O)cc3)nc3cc(Cl)ccc32)cc1`: the growth was 3.57% (active).

With `Cn1ncc2c(Nc3ccc(Br)cc3)nc(Nc3ccc(Br)cc3)nc21`, the growth is 33.4% (inactive).

Turning to `Cc1ccc(NC(=O)C(Cl)Cl)cc1`, the growth is 92.7% (inactive).

For `Cc1cc(N(CCCNc2ccnc3cc(Cl)ccc23)Cc2ccccn2)nc(N2CCOCC2)n1`, the growth is 56% (inactive).

As for `CC(C)CCC[C@@H](C)[C@H]1CCC2C3=CCC4C(=O)C=CC(=O)C4C3CC[C@@]21C` (stereo not given in full), the growth was 11.3% (inactive).

For the compound `Clc1ccc(-c2nc(NCCc3ccccc3)nc3c(NCCc4ccccc4)cnn23)cc1`, the growth was 41.9% (inactive).

As for `COc1c(C)cnc(CSc2nc(-c3ccc(C)cc3)cn2-c2ccc(Cl)cc2)c1C`, the growth is 73.8% (inactive).

As to `C[C@@H]1C(=O)N(C[C@H](Cc2ccccc2)N(Cc2ccccc2)Cc2ccccc2)[C@]1(Cc1ccccc1)C(=O)OC(C)(C)C`, the growth was 46.4% (inactive).

Take `COc1cc2c(cc1OC)-c1ccc3cc4c(cc3c1N(CCN(C)C)C2)OCO4`: the growth is -45.8% (active).

Turning to `O=C(Oc1ccc[nH]c1=O)c1cc([N+](=O)[O-])cc([N+](=O)[O-])c1`, the growth is 112% (inactive).

Consider `CCO/C=N/C1=C(C#N)C(c2ccc(OC)cc2)c2c(c3ccccc3n(C)c2=O)O1` (stereo not given), for which the growth is 104% (inactive).

With `Nc1nc(N)c(-c2ccc(Cl)cc2)c(/C=C/c2ccc([N+](=O)[O-])cc2)n1`, the growth was 63.8% (inactive).
